Hits are enriched below; roughly 11% of the tested compounds scored in any of these assays.
Luciferase inh: inhibitors of firefly (Photinus pyralis) luciferase; P08659; purified P. pyralis luciferase, luminescence, biochemical; Potency, µM (top dose mostly 115 µM), most hits filed as inhibitors; hit rate 2.5% among 76,000; further: nearly all actives have a fitted effect of over 65% in size
Target sequence (P08659 whole entry, looked up): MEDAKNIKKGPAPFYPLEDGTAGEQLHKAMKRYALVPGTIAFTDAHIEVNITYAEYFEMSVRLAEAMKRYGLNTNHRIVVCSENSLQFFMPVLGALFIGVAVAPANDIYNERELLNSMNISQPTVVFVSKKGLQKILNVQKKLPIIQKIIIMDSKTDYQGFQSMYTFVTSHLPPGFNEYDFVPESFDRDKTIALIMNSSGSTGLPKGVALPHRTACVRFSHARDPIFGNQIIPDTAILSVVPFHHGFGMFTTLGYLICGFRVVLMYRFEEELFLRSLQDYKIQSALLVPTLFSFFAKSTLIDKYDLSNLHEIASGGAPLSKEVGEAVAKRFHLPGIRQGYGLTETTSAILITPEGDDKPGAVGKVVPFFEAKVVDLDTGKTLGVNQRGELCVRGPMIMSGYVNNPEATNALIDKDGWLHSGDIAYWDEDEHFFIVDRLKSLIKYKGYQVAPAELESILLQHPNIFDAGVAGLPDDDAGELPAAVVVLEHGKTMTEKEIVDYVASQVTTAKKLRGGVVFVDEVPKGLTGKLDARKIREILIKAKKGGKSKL
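Purified P. pyralis luciferase (10nM final) in 50mM Tris acetate pH 7.5, 10mM Mg acetate, 0.01% Tween-20, 0.05% BSA with 10uM D-luciferin and 10uM ATP. Compounds titrated qHTS. Luminescence imaged on CCD.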
HEK293 tox: kills HEK 293 cells; HEK 293 viability, ATP luminescence (CellTiter-Glo), 48-72 h; Potency, µM (doses to about 115 µM), hits mostly inhibitors; hit rate 6.6% among 94,000; AID 1345083; further: nearly all actives have a fitted effect of over 60% in size
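qHTS cytotoxicity; HEK 293, 250 cells/well; compound pinned; 48 or 72 hr, 37 degree Celsius, 5% CO2, 95% humidity; CellTiter-Glo, 10 min RT; luminescence (ATP).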
NPR1 antag: antagonists of human natriuretic peptide receptor Npr1; P16066; hit rate 1.6% among 76,000; Potency, µM (titrated, usually from 46.3 µM), most hits filed as inhibitors; HEK293 hNpr1 GloSensor cGMP, ANP-stimulated luminescence; calls by dose curve; further: nearly all actives have a fitted effect of over 60% in size
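HEK293 cells stably expressing human Npr1 and cGMP GloSensor pGS-40F, loaded 2 h with 2% GloSensor reagent, given compound 30 min at room temperature. Luminescence read before and 20 min after 0.1 nM hNppA.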
3T3 cytotox: NIH 3T3 cell cytotoxicity; hit rate 4.3% among 94,000; Potency, µM (doses to about 96.7 µM), usual class: inhibitors; NIH 3T3 viability, CellTiter-Glo ATP luminescence, 48-72 h; further: nearly all actives have a fitted effect of over 55% in size
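Cytotoxicity was measured by CellTiter-Glo ATP luminescence after 48 or 72 h compound exposure at 37 °C. Mouse NIH 3T3 fibroblasts were seeded at 400 cells/well and dosed by 23 nL pin transfer.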
Of the large screens only hits and unclear results are named; the others gave an inactive call; ! = not confirmed by another sample. Unless noted, the call rests on the fitted dose curve; in most records, active means well fitted curve in the direction sought with a large enough effect; inconclusive means small, poorly fitted or top-dose-only effect, or another doubt; inactive means no such curve, though single readings can be large; an effect the other way counts as inactive or inconclusive.

Cc1noc(C)c1CN1C[C@H]2[C@H](C1)[S+](=O)([O-])C(C)(C)C(=O)N2CCOc1ccccc1	3T3 cytotox 40µM
CSc1ccc(-c2cccc(C(=O)NCCNC(=O)N(C)C)c2)cc1	HEK293 tox 25.1µM, 3T3 cytotox inconclusive (no result: Luciferase inh, NPR1 antag)
Cc1ccc(Nc2ccnc(N3CCCN(C(=O)NC4CCCC4)C3)n2)cc1	HEK293 tox 16µM, 3T3 cytotox 25µM (no result: Luciferase inh, NPR1 antag)
CC(C)(C)c1ccc(NC(=O)O[C@@H]2CO[C@H]3[C@@H]2OC[C@@H]3Nc2nccc(-c3ccc(-c4ccccc4)cc3)n2)cc1	HEK293 tox 28.2µM, 3T3 cytotox 39.8µM
Cc1ccc(-c2ccccc2CN2CCC(C(=O)NCC(F)(F)F)CC2)cc1Cl	HEK293 tox 50.1µM, 3T3 cytotox inconclusive (no result: Luciferase inh, NPR1 antag)
COc1cccc(CN2Cc3nc(-c4cccc(O)c4)ccc3OCC2=O)c1	HEK293 tox 100µM, 3T3 cytotox inconclusive
CCOC(=O)c1cccc(NC(=O)c2ccc3c(c2)N(CC)C2CCCCCN2C3=O)c1 (centres undefined)	HEK293 tox inconclusive, 3T3 cytotox 20µM
CC(=O)Nc1ccccc1-c1cn(C)c(=O)n2cc(COc3ccc(Cl)cc3)nc12	HEK293 tox inconclusive, 3T3 cytotox 100µM
COC(=O)[C@H](Cc1ccc(OC)cc1)NC(=O)[C@H]1CN(S(=O)(=O)c2ccccc2)CCN1C(=O)c1cccs1	HEK293 tox 79.4µM, 3T3 cytotox inconclusive
O=C(NC1CCN(Cc2cccc(-c3cccs3)c2)CC1)c1ccccc1	HEK293 tox 35µM! (no result: Luciferase inh, NPR1 antag)
COC[C@@H]1OCCN(S(=O)(=O)c2cc(OC)ccc2OC)[C@H]1c1ccccc1	none (no result: Luciferase inh, NPR1 antag)
O=c1c2c(n(Cc3cccnc3)n1CCc1ccccc1)CN(CC1CC1)CC2	3T3 cytotox 40µM
CCNC(=O)c1cccnc1OC1CCN(C(=O)Cc2cccc(Cl)c2)C1 (centres undefined)	none
Cn1nc(C2CCN(C(=O)[C@H]3CC(=O)NC(=O)N3)CC2)n(-c2ccccc2)c1=O	3T3 cytotox inconclusive
CC(=O)NC1(C)CCN(Cc2ccccc2-c2ccc3ccccc3c2)C1 (centres undefined)	HEK293 tox inconclusive, 3T3 cytotox 79.4µM
CC1(c2cccnc2)N(Cc2ccccc2)C(=O)OC12CCN(C(=O)Cc1ccc3c(c1)OCO3)CC2 (centres undefined)	3T3 cytotox inconclusive
CC(C)N1C(=O)C2(CCCC2)C1C(=O)NCc1cc(F)cc(F)c1 (centres undefined)	none
COCCCNC(=O)[C@@H]1Cc2cn(Cc3nccn3C)c3cccc(c23)[C@H](CC(C)C)N1	HEK293 tox inconclusive
COc1ccc(-c2cc(N3CCCC(NC(=O)c4cccc(C)c4)C3)n[nH]2)cc1 (centres undefined)	Luciferase inh 10µM, HEK293 tox 45µM, 3T3 cytotox inconclusive
O=C(c1ccccc1Cl)N1CCC(C(=O)N2CCC(c3nc4ncccc4[nH]3)CC2)C1 (centres undefined)	none (no result: Luciferase inh, NPR1 antag)
CC(=O)NC1(C)CCN(Cc2ccc(-c3ccccc3OCc3ccccc3)cc2)C1 (centres undefined)	Luciferase inh inconclusive, HEK293 tox 32µM, 3T3 cytotox 32µM
CC(=O)Nc1cccc(-c2ccc3ncn(Cc4ccccn4)c(=O)c3n2)c1	HEK293 tox inconclusive
NC(=O)[C@H](CC1CCCCC1)NC(=O)[C@@H]1CN(S(=O)(=O)c2ccccc2)CCN1C(=O)c1cccs1	3T3 cytotox 25.1µM
O=C1Nc2ccccc2CC12CCN(Cc1cncs1)C2 (centres undefined)	none
CSc1ccc(-c2cccc(CN3CCC(NC(=O)c4ccccc4)CC3)c2)cc1	none (no result: Luciferase inh, NPR1 antag)
CNC(=O)[C@H]1C[C@]2(CCCCN(CCO)C2=O)N(C(=O)c2cccc(C#N)c2)[C@H]1c1ccco1	3T3 cytotox inconclusive (no result: Luciferase inh, NPR1 antag)
COCCn1c(=O)c2c(n1Cc1ccccc1)CN(C(=O)c1cc3ccccc3n1C)CC2	3T3 cytotox 28µM
O=C(c1ccncc1)N1CC(Oc2ccc(-c3noc(-c4ccccc4)n3)cc2)C1	Luciferase inh inconclusive, HEK293 tox inconclusive
O=C(c1ccc(CNc2nccc(-c3cccnc3)n2)cc1)N1CCCCC1	HEK293 tox 39.8µM, 3T3 cytotox 50.1µM
O=C(NC1CCCC1)c1ccc(OC2CCN(CCCC(F)(F)F)CC2)c(Cl)c1	HEK293 tox 32µM, 3T3 cytotox inconclusive
CCOc1ccccc1CCCN1CC2(CCNCC2)CCC1=O	HEK293 tox inconclusive, 3T3 cytotox inconclusive
CCS(=O)(=O)C(C)C(=O)Nc1ccc(OC)c(NC(=O)c2ccco2)c1 (centres undefined)	none
O=C(CC1CCCC1)N1CCC2(CC1)CC(N(Cc1ccc(F)cc1)C1CC1)CCO2 (centres undefined)	HEK293 tox 44.7µM, 3T3 cytotox inconclusive

Screening results deposited in PubChem by National Center for Advancing Translational Sciences (NCATS).
